Screen size: about 69,000 compounds; about 950 (1.4%) showed an effect of 50% or more. The sample as a whole holds a higher share of strong results than the screen did.

The test system of the experiment is Mycobacterium tuberculosis. Description: Cornell M. t heat shock assay. Also: in the data most compounds retested in dose-response had high values. It counts as functional, organism-based. Also on record: dose or concentration left out as unconfirmed.
With `CCN(CC)c1nc(Nc2cccc(C(=O)O)c2)nc2ccccc12`, the “Percent Effect” value is reported as -2.465%.

Turning to `CCc1cc(NCCNc2cccnc2)n2nccc2n1`, the “Percent Effect” value is 0.7035%.

With `Cc1cnn(CC2CCCN2Cc2nccn2CC(F)(F)F)c1` (stereo unspecified), the “Percent Effect” value came to 101.7%.

For the compound `N[C@@H]1CCC[C@@H](Oc2ccc(F)cc2Oc2ccccc2)[C@@H]1O`, the “Percent Effect” value is recorded as -7.942%.

`COc1ccccc1N1CCN(C(=O)Cn2nc(C)cc2C)CC1(C)C`: the “Percent Effect” value is given as 8.115%.

On to `Cc1cc(NC(=O)Cn2nc(C)c(C#N)c2N)ccc1Br`, for which the “Percent Effect” value was determined as -21.12%.

On to `O=C(O)C(F)(F)F.O=C(O)C(F)(F)F.O=C(O)C(F)(F)F.c1ccc(CN2CC[C@@H]3O[C@@H](COCCN4CCCC4)CC[C@@H]32)nc1`, for which the “Percent Effect” value is reported as -2.857%.

On to `CC(C)(C)c1ncc(C(=O)NC(C(N)=O)c2ccccc2)s1` (stereo unspecified), for which the “Percent Effect” value is recorded as -32.92%.

As for `COc1cc(CNCC(O)c2cccc(F)c2)cc2c1OCO2.Cl` (stereo unspecified), the “Percent Effect” value is -9.248%.

Take `Cc1ccc(N2CCCC3(COCCN(c4ccccn4)C3)C2)nn1.O=C(O)C(F)(F)F` (stereo unspecified): the “Percent Effect” value is reported as -19.77%.

For the compound `COc1ncccc1C(=O)N1CC[C@H]2C[C@H](c3nnc(C)[nH]3)O[C@@H]2C1.O=C(O)C(F)(F)F`, the “Percent Effect” value is given as -43.18%.

`CCN(CC)Cc1nc2c(o1)CN(S(=O)(=O)c1cccs1)C2.O=C(O)C(F)(F)F`: the “Percent Effect” value worked out at 10.46%.

In the case of `COc1ccc(-c2nnc(SC(C)C(=O)NCC(C)C)[nH]2)c(OC)c1` (stereo unspecified), the “Percent Effect” value is recorded as 21.58%.

As to `CC(=O)N1CC2(CCNCC2)c2cc(Cl)ccc21.Cl`, the “Percent Effect” value was found to be 3.682%.

On to `CC(C)n1ccnc1CN1CCOC(CCc2ccccc2)C1` (stereo unspecified), for which the “Percent Effect” value was -0.01061%.

For the compound `COc1cc(COCC2CCN(Cc3cccnc3)CC2)cc(OC)c1.O=C(O)C(=O)O`, the “Percent Effect” value was -22.42%.

On to `Cc1nc2cc(=O)[nH]n2c(C)c1CC(=O)NC(C)C`, for which the “Percent Effect” value amounted to -0.1861%.

On to `CC(C)c1cc(C(=O)NC2CCN(CC(N)=O)CC2)nn1C(C)(C)C`, for which the “Percent Effect” value is on record as 17.37%.

In the case of `Cc1cc(=O)[nH]c(-n2nc(-c3cccs3)cc2N)n1`, the “Percent Effect” value came out at 94.15%.

With `COCCCNC(=O)c1cn(C(C)(C)C)c2ncccc12`, the “Percent Effect” value is reported as 50.28%.

As to `O=C(CCn1c(=O)oc2ccccc21)NCC(O)c1ccccc1` (stereo unspecified), the “Percent Effect” value was 71.18%.

For `CCCS(=O)(=O)N1C[C@@H](Oc2ncccc2F)[C@H]2OCCC[C@H]21.O=C(O)C(F)(F)F`, the “Percent Effect” value is -14.35%.

Turning to `CCc1cc(N2CCC(NC(=O)CCC3CCCO3)CC2)ncn1` (stereo unspecified), the “Percent Effect” value is recorded as -18.51%.

`Cc1cccc(C(=O)N2CCN(c3ccccc3F)CC2)n1`: the “Percent Effect” value is recorded as -5.532%.

With `Cc1nc(Nc2nncs2)cc(C2CCCN2)n1.Cl` (stereo unspecified), the “Percent Effect” value was 5.522%.

In the case of `CC1(C(=O)N2CCOCC2)CN(Cc2ccccc2F)CCO1` (stereo unspecified), the “Percent Effect” value was 10.07%.

For the compound `Cc1cc(C2CCCN(CC(=O)N3CCc4ccccc43)C2)n[nH]1` (stereo unspecified), the “Percent Effect” value is recorded as -11.71%.

Turning to `CNC(=O)[C@H]1CO[C@H]2CCN(c3ncc(F)cn3)C[C@H]2C1.O=C(O)C(F)(F)F`, the “Percent Effect” value is listed as -11.38%.

With `O=C(N[C@H]1CCCC[C@@H]1O)c1ccc(-c2nc3ccccc3[nH]2)cc1`, the “Percent Effect” value is 47.47%.

On to `CC(=O)N1CCC(c2nccnc2Nc2cnccn2)CC1`, for which the “Percent Effect” value is given as 19.92%.

Regarding `CCOCC1c2c(ncn2C)CCN1C(=O)c1cscn1` (stereo unspecified), the “Percent Effect” value is 57.96%.

Consider `Cc1nc(C(Cc2ccsc2)NC(=O)CCN2CCOCC2)sc1C` (stereo unspecified), for which the “Percent Effect” value is 3.097%.

As for `Cn1cnc(S(=O)(=O)N2C[C@@H]3CC[C@H](C2)N(Cc2ccccn2)C3)c1`, the “Percent Effect” value was 7.06%.

As for `c1cnc(-c2nc(CNCCn3cccn3)cs2)nc1`, the “Percent Effect” value is given as -0.9429%.

As to `COc1c(CNC(c2ccc(F)cc2)c2nccn2C)c(C)nn1C` (stereo unspecified), the “Percent Effect” value was -11.67%.

With `COc1cccc(CNC(C)C)c1OCc1ccc(C)cc1.Cl`, the “Percent Effect” value is on record as 4.479%.

For the compound `Cc1ccc(N2CCC3(CCN(C(=O)N(C)C)CC3)CC2)nn1.O=C(O)C(F)(F)F`, the “Percent Effect” value is given as 0.5325%.

Regarding `CCn1cc(NC(=O)c2cccc(CN3C[C@@H](C)O[C@@H](C)C3)c2)nn1`, the “Percent Effect” value is listed as 87.48%.

On to `CN(C)CCNC(=O)c1ccc2ccc(N(C)CC3CC3)n2c1`, for which the “Percent Effect” value was -34.83%.

For the compound `O=C(O)C(F)(F)F.O=C1[C@H]2CN(C(=O)[C@H]3CCCO3)C[C@H]2CN1CCN1CCCC1`, the “Percent Effect” value is -0.06274%.

As to `CC(C1CCN(Cc2ccc(OC(F)F)cc2)CC1)N1CCOCC1` (stereo unspecified), the “Percent Effect” value is 96.37%.

For the compound `Cc1cnn(CCNCc2csc(-c3ccc4c(c3)OCO4)n2)c1`, the “Percent Effect” value is recorded as 93.68%.

As for `CC[C@H]1CN2CC[C@H]1C[C@@H]2CNCc1ccc(OC(F)(F)F)cc1`, the “Percent Effect” value came to 100.5%.

Consider `O=C(C[C@@H]1COC[C@H]2CN(CC3CC3)C[C@@H]12)NCc1cccnc1.O=C(O)C(F)(F)F.O=C(O)C(F)(F)F`, for which the “Percent Effect” value is listed as 9.594%.

For the compound `Cn1ncc2c1NC(=O)CC2c1ccc(Cl)cc1Cl` (stereo unspecified), the “Percent Effect” value worked out at 51.94%.

Take `Cc1cnn(CC2CCCN2Cc2nc3ccccc3nc2C)c1` (stereo unspecified): the “Percent Effect” value came out at 7.151%.

Consider `CS(=O)(=O)N1CCC2(CC1)COC(COc1ccccn1)C2.O=C(O)C(F)(F)F` (stereo unspecified), for which the “Percent Effect” value is -12.81%.

For `O=C(NC1CCC1)[C@H]1C[C@@H]2CN(C(=O)Nc3ccc(F)cc3)C[C@H]1O2`, the “Percent Effect” value was found to be -5.328%.

For `O=C(N1CCCCC1)N1CCN(CC(O)c2ccccc2)CC1` (stereo unspecified), the “Percent Effect” value is listed as -21.19%.

As to `Cc1c(NCc2ccccc2C#N)cccc1S(=O)(=O)NC1CC1`, the “Percent Effect” value was found to be 92.24%.

For the compound `CC(=O)N1CCN(c2cc(C3CCNCC3)ccn2)CC1.Cl.Cl`, the “Percent Effect” value was 2.778%.

With `O=C1N(Cc2ccc(F)c(F)c2)CCCC12CCN(C1CCSCC1)C2` (stereo unspecified), the “Percent Effect” value was 39.79%.

`CNC(=O)CC1CCN(Cc2nc(-c3ccc(SC)cc3)oc2C)CC1`: the “Percent Effect” value is listed as 1.977%.

As for `Cc1cc(CN2C[C@H](OCC3CCOCC3)[C@H]3COC[C@H]32)oc1C.O=C(O)C(F)(F)F`, the “Percent Effect” value amounted to 5.146%.

For `Cc1cccc(CNC2CCCc3c2cnn3Cc2ccccc2)c1.Cl` (stereo unspecified), the “Percent Effect” value was -5.892%.

Consider `Cc1nc(CNCC2CN(C)CCO2)cs1` (stereo unspecified), for which the “Percent Effect” value amounted to -7.018%.

`Cc1nc(CN2C(=O)COC3(CCN(Cc4ccsc4)CC3)C2C)cs1.O=C(O)C(F)(F)F` (stereo unspecified): the “Percent Effect” value was -25.28%.

Turning to `CCN1CCC2(CC1)CC(NC(=O)c1csnn1)c1ccccc1O2.O=C(O)C(F)(F)F` (stereo unspecified), the “Percent Effect” value is 54.1%.

Take `CCCN(CC(=O)N1CCNCC1)C(=O)c1cccc(Cl)c1.O=C(O)C(F)(F)F`: the “Percent Effect” value is 0.5334%.

On to `Cc1nnc([C@@]23CCO[C@@H]2CCN(S(=O)(=O)c2cccnc2)C3)o1`, for which the “Percent Effect” value is given as 18.46%.

Take `Cc1cc(Nc2cnccn2)nc(C2CCCN(CCO)C2)n1` (stereo unspecified): the “Percent Effect” value came to 103.5%.

The record behind these values is ChEMBL document CHEMBL3988442, “University of Dundee, Small-Polar-MMV Screening Library” (2021).
